PubChem BioAssay (NCATS)
Records with an inconclusive call do not appear. A number with no mark means an inactive call. Active and inactive are the calls of the source. Calls come from the whole dose curve; as a rule, active = well fitted inhibition curve with a large enough effect; inconclusive = small, poorly fitted or top-dose-only effect; inactive = flat fitted curve, though single readings scatter.

The compounds below were run against Calcium and integrin-binding protein 1 (Homo sapiens) (UniProt Q99828) (assay: Primary qHTS for Identification of Calcium Integrin Binding Protein 1 (CIB1) Competitor (AID 1508620;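 note: GST tagged CIB1 binding a fluorescein labelled alphaIIb integrin peptide tracer; top concentration of the series differs between compounds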)). Settings: CIB1-GST / FITC-alphaIIb peptide fluorescence polarization; series mostly up to 114 µM; activity change, negative = inhibition: at the top concentration.
Calcium and integrin-binding protein 1 (Homo sapiens), sequence (Q99828 whole entry, looked up): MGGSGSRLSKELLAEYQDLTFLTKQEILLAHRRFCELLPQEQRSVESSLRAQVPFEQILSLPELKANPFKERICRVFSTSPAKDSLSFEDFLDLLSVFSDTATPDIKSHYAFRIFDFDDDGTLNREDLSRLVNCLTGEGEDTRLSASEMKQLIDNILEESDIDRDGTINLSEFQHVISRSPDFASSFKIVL
Method in brief: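 Fluorescence polarization competition: CIB1-GST (1 uM final) preincubated with compound 15 min at room temperature, then FITC-labeled alphaIIb peptide (100 nM final) added for another 15 min. Polarization read at Ex 480/Em 540.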
% is set by controls: 0 for no effect and ±100 for the full control effect.

SMILES	activity change, negative = inhibition	Potency
Nc1cccc(-c2ccc(NC(=O)c3cccs3)cn2)c1	-3.82%	
Cc1ccc(OCCn2c(CCNC(=O)NC3CCCCC3)nc3ccccc32)cc1	40.5%	
COc1cccc(-c2nnc3n2N=C(c2cc(OC)ccc2OC)CS3)c1	0.905%	
CC(=O)c1ccc(N2CCN(S(=O)(=O)c3ccc4c(c3)CC(C)N4C(C)=O)CC2)cc1 (stereo not given)	6.13%	
Cc1ccc(C[C@H](C(=O)O)N2C(=O)c3ccc(C(=O)O)cc3C2=O)c(C)c1	-1.39%	
O=C1OC(c2ccccc2)(c2ccccc2)N2CCN(C(=O)NCc3ccc(F)cc3)CC12 (stereo not given)	4.41%	
COCc1nn2c(=O)cc(N3CCNCC3)nc2s1	-0.148%	
O=C(c1ccco1)N1CCN(c2nc(-c3ccc(Br)cc3)cs2)CC1	-0.0658%	
CC(=O)c1ccc(N2CCN(S(=O)(=O)c3ccc4c(c3)oc(=O)n4C)CC2)cc1	5.68%	
NC(=O)c1ccc(-c2noc(-c3cccc(Cl)c3)n2)cc1	1.3%	
Cn1nnnc1Sc1ncnc2scc(-c3cc4ccccc4o3)c12	-2.56%	
Cc1cc2c(s1)c1cnn(Cc3c(F)cccc3C(F)(F)F)c(=O)c1n2C	2.92%	
NC(=O)C1CCN(c2nc(-c3cccc(Br)c3)cs2)CC1	2.65%	
O=S(=O)(c1ccccc1)N1CCN(c2nc(-c3ccc(Br)cc3)cs2)CC1	5.29%	
COc1ccc(CN2C(=O)c3ccccc3NC2c2ccc(OC)c(COc3c(C)cc(NC(C)=O)cc3C)c2)cc1 (stereo not given)	2.21%	
O=S(=O)(NC1CCCC(NS(=O)(=O)c2c(F)cccc2F)C1)c1ccc2c(c1)OCCO2 (stereo not given)	-1.73%	
CC(C)(C)c1ccccc1Nc1nc(C#N)nc(NC2CCCC2)n1	8.08%	
COc1ccc(C2N=C(Nc3nc4ccccc4o3)NC3=C2C(=O)CCC3)cc1 (stereo not given)	-10.4%	
O=C(Nc1ccc(Cl)c(Cl)c1)Nc1ncc(-c2ccncc2)s1	-2.01%	
N#Cc1ccccc1-c1csc(N2CCC(C(N)=O)CC2)n1	-5.27%	

SMILES	activity change, negative = inhibition	Potency
CC(C)(C)OC(=O)Cc1nnc(-c2nc3ccccc3[nH]2)s1	-11.6%	
CC(C)c1ccccc1-c1nc(NCC2CCN(c3cccnc3)CC2)c2ccccc2n1	95.1%	
N#Cc1c(-c2ccc(C(F)(F)F)cc2)no[n+]1[O-]	-3.39%	
Cc1cccc(C[C@H](C(=O)O)N2C(=O)c3ccc(C(=O)O)cc3C2=O)c1	1.27%	
Cc1cccc(Nc2nn3c(=O)c4ccccc4nc3s2)c1	3.52%	
C#CCCC(=O)Nc1sc2c(c1-c1nc3ccccc3s1)CCNC2	7.8%	
O=C(Nc1sc2c(c1-c1nc3ccccc3s1)CCNC2)C(F)F	9.59%	
O=C(OCC#CCSc1nnc(-c2cccc3ccccc23)o1)c1ccsc1	1.84%	
Cc1cc(NC(=O)Nc2cccc(-c3ccncc3)n2)ccc1Cl		inactive
O=[N+]([O-])c1ccc([S+](=O)([O-])N2CCN([S+](=O)([O-])c3ccc4c(c3)OCCO4)CC2)c([N+](=O)[O-])c1	-12.1%	
Cc1cccc(-n2cnc3cc(C(=O)N4CC(C)CC(C)C4)ccc32)c1 (stereo not given)	-1.16%	
[O-][n+]1onc(-c2ccccc2)c1/C=N/O	-2.29%	
Nc1c(-c2ccncc2)cc[nH]c1=O	-16.6%	
Cc1ccc(-n2cnc3cc(C(=O)N4CCCCC4)ccc32)cc1	2.51%	
Cc1cc2c(s1)c1cnn(Cc3cccc(C(F)(F)F)c3)c(=O)c1n2C	5.12%	
Oc1ccc(COC2CCN(Cc3ccccc3)C2)c2cccnc12 (stereo not given)	-15.8%	
FC(F)(F)c1ccccc1-c1nc(NCc2ccc(Cl)c(Cl)c2)c2ccccc2n1	1.84%	
O=S(=O)(c1ccc2c(c1)OCCO2)C1CCC(S(=O)(=O)c2c(F)cccc2F)CC1 (stereo not given)		inactive
CCOC(=O)c1cccc(NS(=O)(=O)c2ccc(NC(=O)Cc3ccc(Cl)c(Cl)c3)cc2)c1	0.405%	
Cc1ccc(NC(=O)CN2C(=O)N/C(=C\c3cccn3-c3ccc(P(=O)(O)O)cc3)C2=O)cc1	1.02%	
